“And” between values parts separate entries of the source, which are not always exact repeats. Equal values may be shown once. Unmarked numbers belong to inactive results. Inconclusive results are not listed. The source made the active and inactive calls. Unless noted, calls come from the whole dose curve; as a rule, active = well fitted curve in the direction sought with a large enough effect in the repeat runs; inconclusive = weak or mixed curves; inactive = no such curve, though single readings can be large; an effect the other way counts as inactive or inconclusive.

These results are taken from PubChem BioAssay (Tox21).

The nature of assay [1]: qHTS assay to identify small molecule antagonists of the estrogen related receptor (ERR) signaling pathway from Tox21 library - cell viability counter screen (AID 1224834). Note: nearly all actives have a fitted effect of over 30% in size. The gist of the method: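 Viability readout (CellTiter-Fluor fluorescence, 30 min at 37 C) multiplexed with the ERR assay; cells treated 17.5 h at 37 C with compounds delivered in DMSO.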
The target in assay [2] is Luciferin 4-monooxygenase (Photinus pyralis) (UniProt P08659). The experiment in a line: qHTS assay to identify small molecule inhibitors of firefly luciferase (AID 1224835). Note: nearly all actives have a fitted effect of over 25% in size. Note: potency is the fitted concentration of half-maximal effect. The gist of the method: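 Biochemical qHTS: compounds run as interplate titrations against purified firefly enzyme, with D-luciferin and ATP each at its KM concentration. Light output recorded by CCD imaging.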
Sequence of Luciferin 4-monooxygenase (Photinus pyralis) (P08659 whole entry, looked up): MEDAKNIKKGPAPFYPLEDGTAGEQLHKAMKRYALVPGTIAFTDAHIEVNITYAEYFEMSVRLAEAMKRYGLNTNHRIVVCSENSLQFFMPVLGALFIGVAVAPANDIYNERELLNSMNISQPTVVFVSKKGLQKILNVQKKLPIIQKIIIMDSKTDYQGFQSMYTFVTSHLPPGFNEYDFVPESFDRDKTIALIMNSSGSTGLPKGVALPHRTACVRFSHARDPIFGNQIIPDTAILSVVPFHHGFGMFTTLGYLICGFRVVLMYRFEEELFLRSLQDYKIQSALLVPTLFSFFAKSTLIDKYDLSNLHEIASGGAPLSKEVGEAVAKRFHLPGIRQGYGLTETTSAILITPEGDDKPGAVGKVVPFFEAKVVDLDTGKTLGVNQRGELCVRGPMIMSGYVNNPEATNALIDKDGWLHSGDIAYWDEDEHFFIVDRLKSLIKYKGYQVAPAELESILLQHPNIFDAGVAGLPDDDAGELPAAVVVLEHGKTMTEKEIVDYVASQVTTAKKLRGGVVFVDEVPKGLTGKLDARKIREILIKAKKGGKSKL

Assay [3] is described as follows: qHTS assay to identify small molecule agonists of the constitutive androstane receptor (CAR) signaling pathway - cell viability counter screen (AID 1224836). Note: nearly all actives have a fitted effect of over 45% in size. The gist of the method:
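HepG2 cells stably carrying hCAR and a CYP2B6-2.2kb reporter were plated 4 h, then given compounds at 15 concentrations plus PK11195 (final 0.75 uM). After 23 h at 37 C, viability was read by CellTiter-Fluor fluorescence.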

Assay [4] is described as follows: qHTS assay to identify small molecule antagonists of the constitutive androstane receptor (CAR) signaling pathway - cell viability counter screen (AID 1224837). Note: nearly all actives have a fitted effect of over 45% in size. The gist of the method: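 Fluorescence from CellTiter-Fluor served as the viability signal. Human hepatoma HepG2 cells stably bearing hCAR and CYP2B6-2.2kb received compound plus CITCO (50 nM final) for 23 hr.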

The target in assay [5] is Nuclear receptor subfamily 1 group I member 3 (Homo sapiens) (UniProt Q14994). The experiment in a line: qHTS assay to identify small molecule antagonists of the constitutive androstane receptor (CAR) signaling pathway (AID 1224838). Note: nearly all actives have a fitted effect of over 40% in size. The gist of the method:
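Quantitative HTS in double-stable HepG2-CYP2B6-hCAR cells. After 4 h plating, cells get compound (15 concentrations) and CITCO at 50 nM final, incubate 24 h at 37 C, then ONE-Glo luminescence is read.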
For orientation: Quantitative high-throughput screening tests each substance at several concentrations.

Assay [6] has the same target. Nature of the assay: qHTS assay to identify small molecule agonists of the constitutive androstane receptor (CAR) signaling pathway (AID 1224839).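 For activation: HepG2 cells stably carrying human CAR and a CYP2B6 luciferase reporter.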 Note: nearly all actives have a fitted effect of over 15% in size. Note: potency is the fitted concentration of half-maximal effect. The gist of the method:
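HepG2 cells stably expressing hCAR and a CYP2B6-2.2kb luciferase reporter were treated with compounds at 15 concentrations plus 0.75 uM PK11195 (final) for 24 h at 37 C; luminescence was read after ONE-Glo addition.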

Assay [7] in a line: qHTS assay to identify small molecule antagonists of the estrogen related receptor signaling pathway with the pleiotropic PPARgamma coactivator (PGC) from Tox21 10K library - cell viability counter screen (AID 1224840; active = well fitted cell-killing curve with a large enough effect in the repeat runs, not every such curve was filed as active; note: nearly all actives have a fitted effect of over 40% in size). The gist of the method: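 Compounds in DMSO, alongside positive and negative controls, were pinned onto PGC/ERR cells (2,000 per well). Exposure lasted 17.5 hours at 37 C, followed by a 30-minute CellTiter-Fluor incubation and fluorescence reading.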

Assay [8] has as its target Thyrotropin receptor (Homo sapiens) (UniProt P16473). Nature of the assay: qHTS assay to identify small molecule agonists of the thyroid stimulating hormone receptor (TSHR) signaling pathway (AID 1224843; calls by dose curve; note: nearly all actives have a fitted effect of over 45% in size). The gist of the method: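 TSHR-HEK293 cells in agonist mode, 30 min room-temperature step, then cAMP measured by competitive HTRF (cAMP-d2 with anti-cAMP cryptate) after 1 h at room temperature. Tested at 15 concentrations in triplicate.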

Assay [9] in a line: qHTS assay to identify small molecule agonists of the hypoxia (HIF-1) signaling pathway - cell viability counter screen (AID 1224844; calls by dose curve; note: nearly all actives have a fitted effect of over 50% in size). The gist of the method: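 Luminescent ATP content (CellTiter-Glo, 30 min, room temperature) served as the viability measure in HRE-bla ME-180 cells exposed to compounds for 17 hrs in low-serum medium (0.5% dialyzed FBS).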
Assay [10] is described as follows: qHTS assay to identify small molecule agonists of H2AX (AID 1224845; active = well fitted activation curve with a large enough effect in the signal ratio in the repeat runs, not every such curve was filed as active; the % refers to the signal ratio). The gist of the method: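 Wild-type CHO-K1 cells, plated overnight, exposed 3hr at 37C to 15 concentrations (0.76% DMSO final). Lysed, then HTRF anti-pH2AX (S139) cryptate and anti-H2AX-d2 antibodies, 24 hr room temperature; 665/620 nm emission read.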
Assay [11] in a line: qHTS assay to identify small molecule agonists of the hypoxia (HIF-1) signaling pathway (AID 1224846; active = well fitted activation curve with a large enough effect in the signal ratio in the repeat runs, not every such curve was filed as active; the % refers to the signal ratio). The gist of the method: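 Measured by blue/green FRET after loading CCF4-AM: beta-lactamase expressed from a hypoxia response element in ME-180 cells. Test agents were delivered in DMSO and left 17 hrs; cells had been plated 5 hrs earlier in low-serum (0.5% dialyzed FBS) medium.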

Assay [12] can be described thus: qHTS assay to identify small molecule agonists of H2AX - cell viability counter screen (AID 1224847; calls by dose curve; note: nearly all actives have a fitted effect of over 30% in size; note: potency is the fitted concentration of half-maximal effect). The gist of the method: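 Wild-type CHO-K1 cells (10% FBS medium) were plated overnight at 37C, exposed to compounds at 15 concentrations for 3 hr at 37C (0.76% DMSO final), and viability was read as CellTiter-Glo luminescence after 30 min at room temperature.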

A short description of assay [13]: qHTS RealTime-Glo MT Cell Viability Assay in HepG2 cells - 24 hour (AID 1224867). Note: nearly all actives have a fitted effect of over 50% in size. The gist of the method:
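Viability was tracked continuously by NanoLuc luminescence from prosubstrate reduced by living HepG2 cells, at successive time points over 40 h of compound exposure. Cells with reagent were preincubated 5 h at 37 °C before compound addition.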

Assay [14] can be described thus: qHTS RealTime-Glo MT Cell Viability Assay in HEK293 cells - 32 hour (AID 1224868). Note: top concentration of the series differs between compounds; nearly all actives have a fitted effect of over 50% in size. The gist of the method: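 Viability tracked continuously by luminescence as live cells reduce a prosubstrate for NanoLuc; HEK293 cells preincubated 5 h, compound-treated at 37 C, and read at 0, 8, 16, 24, 32 and 40 h.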
A short description of assay [15]: A CellTox Green Cytotoxicity Assay to monitor cytotoxicity in HEK293 cells - 0 hour (AID 1224869). Note: nearly all actives have a fitted effect of over 50% in size. The gist of the method: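 Each value comes from one timepoint of a single continuous run in which HEK293 cells with CellTox Green were exposed to compound for up to 40 h at 37 C, dye fluorescence rising with cell death.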
Assay [16] can be described thus: qHTS RealTime-Glo MT Cell Viability Assay in HepG2 cells - 40 hour (AID 1224870). Note: nearly all actives have a fitted effect of over 50% in size. The gist of the method: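 HepG2 cells (600/well) mixed with RealTime-Glo MT reagent, settled 5 h at 37 C/5% CO2 before compound addition. Nonlytic NanoLuc luminescence from viable-cell prosubstrate reduction read repeatedly during 40 h treatment at 37 C.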
Assay [17] is described as follows: qHTS assay to identify small molecule antagonists of the estrogen related receptor signaling pathway with the pleiotropic PPARgamma coactivator (PGC) from Tox21 10K library (AID 1224841; call rule not given here). The gist of the method:
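Compound exposure ran 18 hours at 37 C in PGC/ERR cells (2,000/well) that had first rested 6 hours in a 37 C/5% CO2 incubator. Luciferase activity was then detected with One-Glo after a 30-minute room-temperature step.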

Assay [18] in a line: qHTS assay to identify small molecule antagonists of the estrogen related receptor (ERR) signaling pathway from Tox21 library (AID 1224848). Note: nearly all actives have a fitted effect of over 50% in size. The gist of the method:
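ERR reporter cell line (from NTP) seeded 2,000 cells/well, rested 6 h at 37 C/5% CO2, then pin-dosed with compounds in DMSO. After 18 h at 37 C, ONE-Glo added; luminescence read after 30 min at room temperature.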

The nature of assay [19]: qHTS assay to identify small molecule agonists of the estrogen related receptor (ERR) signaling pathway from Tox21 library (AID 1224849; calls by dose curve; note: nearly all actives have a fitted effect of over 15% in size). The note with it: ERR reporter cell line, ONE-Glo luciferase, 18 h. The gist of the method:
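We plated ERR reporter cells, waited 6 h, added compounds in DMSO by pin tool and incubated them 18 h at 37 C. ONE-Glo was then added and luminescence read after 30 min.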
% is set by controls: 0 for no effect and ±100 for the full control effect.

Sequence of Nuclear receptor subfamily 1 group I member 3 (Homo sapiens) (Q14994 whole entry, looked up): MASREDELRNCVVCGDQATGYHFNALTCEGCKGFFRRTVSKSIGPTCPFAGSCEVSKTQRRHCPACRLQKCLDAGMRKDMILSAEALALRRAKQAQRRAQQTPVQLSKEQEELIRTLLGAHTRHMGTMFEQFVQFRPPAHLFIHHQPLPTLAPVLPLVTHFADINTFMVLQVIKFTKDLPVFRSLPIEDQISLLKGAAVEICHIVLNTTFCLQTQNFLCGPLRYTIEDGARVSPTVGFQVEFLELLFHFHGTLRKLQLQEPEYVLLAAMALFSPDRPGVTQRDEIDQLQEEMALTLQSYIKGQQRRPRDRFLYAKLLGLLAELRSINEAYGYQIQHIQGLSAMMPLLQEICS
Sequence of Thyrotropin receptor (Homo sapiens) (P16473 whole entry, looked up): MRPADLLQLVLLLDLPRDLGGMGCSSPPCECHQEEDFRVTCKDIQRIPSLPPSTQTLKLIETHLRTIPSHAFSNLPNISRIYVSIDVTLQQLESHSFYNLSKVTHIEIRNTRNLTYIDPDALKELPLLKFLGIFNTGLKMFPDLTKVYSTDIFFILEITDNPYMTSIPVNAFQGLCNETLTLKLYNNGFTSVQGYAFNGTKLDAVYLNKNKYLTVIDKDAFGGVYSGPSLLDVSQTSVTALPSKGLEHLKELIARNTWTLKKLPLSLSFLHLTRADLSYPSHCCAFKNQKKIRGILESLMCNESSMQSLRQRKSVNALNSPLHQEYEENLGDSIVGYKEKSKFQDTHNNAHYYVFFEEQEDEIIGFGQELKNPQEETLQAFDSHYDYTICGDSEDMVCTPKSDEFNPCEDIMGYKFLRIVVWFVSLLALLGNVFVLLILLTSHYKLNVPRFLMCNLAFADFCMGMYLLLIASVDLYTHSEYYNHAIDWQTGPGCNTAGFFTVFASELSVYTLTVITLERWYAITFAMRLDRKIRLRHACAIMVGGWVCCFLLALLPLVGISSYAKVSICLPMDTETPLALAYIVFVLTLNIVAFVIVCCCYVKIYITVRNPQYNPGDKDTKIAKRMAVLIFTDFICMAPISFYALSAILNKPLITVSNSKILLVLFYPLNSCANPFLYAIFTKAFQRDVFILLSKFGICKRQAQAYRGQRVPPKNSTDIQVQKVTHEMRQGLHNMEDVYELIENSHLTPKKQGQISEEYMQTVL

`CCCCOC(=O)CCCCCCCCC(=O)OCCCC`: the Potency entry in assay [1], in [2], in assay [3], in [4], in assay [5] and in assay [6] was “inactive” each time. The Potency result in assay [7], in assay [8], in assay [9], in assay [10], in [12] and in [14] was “inactive” each time. The Potency result in [15] is “inactive”. Further, the outcome in assay [11], in [13] and in assay [16] was inactive.

For the compound `CC1(C)O[C@@H]2[C@@H](CO[C@@]3(COS(N)(=O)=O)OC(C)(C)O[C@@H]23)O1`, the Potency result in [1], in assay [2], in assay [3], in assay [4], in [5] and in assay [6] was “inactive” throughout. Besides, the Potency result in assay [7], in assay [17], in [8], in assay [9], in assay [10] and in assay [12] was “inactive” throughout. Further, the Potency entry in assay [18], in assay [14] and in assay [15] was “inactive” each time. In addition, the call in assay [11], in assay [13] and in assay [16] was inactive. Moreover, the activity change, positive = activation is 1.2% in [19] (at 42.5 µM (top of the series)) and -14.9% in [19] (at 92.4 µM (top of the series)).

With `CCCCNC(=O)NS(=O)(=O)c1ccc(N)cc1`, the Potency entry in assay [1], in assay [2], in assay [3], in assay [4], in assay [5] and in assay [6] was “inactive” each time. Besides, the Potency entry in [7], in [17], in [8], in assay [9], in [10] and in assay [12] was “inactive” in each case. For the same compound, the Potency result in assay [18], in [14] and in [15] was “inactive” in each case. In addition, the compound was called inactive in assay [11], in assay [13] and in [16]. Also, the activity change, positive = activation was -4% in assay [19] (at 42.5 µM (top of the series)) and 2.9% in assay [19] (at 92.4 µM (top of the series)).

With `Cc1ccc(O)c(-n2nc3ccccc3n2)c1`, the Potency result in assay [1], in assay [3], in assay [4], in [5], in assay [7] and in assay [17] was “inactive” in each case. Moreover, the Potency result in assay [8], in assay [9], in assay [10], in [18], in assay [14] and in assay [15] was “inactive” throughout. The Potency in [2] was 2.5 µM (active) and 1.59 µM (active) and 3.09 µM (active); in [6] it was 24.1 µM (active) and 21.7 µM (active) and 8.41 µM (active); in [12] it was 100 µM (active) and 89.8 µM (active). Moreover, the compound was called inactive in assay [11], in assay [13] and in assay [16]. For the same compound, the activity change, positive = activation in [19] (at 42.5 µM (top of the series)) was 147% (active); in [19] (at 92.4 µM (top of the series)), 109% (active) and 139% (active).

On to `Cc1cccc2ccccc12`, for which the Potency result in assay [1], in assay [2], in [3], in assay [4], in [5] and in assay [6] was “inactive” in each case. Besides, the Potency entry in [7], in assay [17], in [8], in [9], in assay [10] and in assay [12] was “inactive” in each case. In addition, the Potency entry in assay [18], in assay [14] and in [15] was “inactive” in each case. For the same compound, the outcome in assay [11], in assay [13] and in assay [16] was inactive. In assay [19] (at 92.4 µM (top of the series)), the activity change, positive = activation is -5.59% and 0.133%.

Take `CCCCCCCCCCCCCCCCCC(=O)OCC(O)CO` (stereo not given): the Potency entry in assay [1], in [2], in assay [3], in [4], in assay [5] and in assay [6] was “inactive” throughout. Besides, the Potency result in [7], in assay [8], in assay [9], in assay [10], in [12] and in [14] was “inactive” in each case. Besides, in assay [15], the Potency result was “inactive”. In addition, the compound was called inactive in [11], in assay [13] and in assay [16].

For the compound `O=C1CCCCCN1`, the Potency entry in assay [1], in assay [2], in [3], in assay [4], in [5] and in assay [6] was “inactive” in each case. Also, the Potency result in assay [7], in assay [17], in [8], in assay [9], in assay [10] and in assay [12] was “inactive” throughout. The Potency entry in assay [18], in assay [14] and in [15] was “inactive” throughout. Besides, the call in [11], in [13] and in [16] was inactive. Further, the activity change, positive = activation in assay [19] (at 92.4 µM (top of the series)) is 0.0496% and -0.16%.
